Laboratory results reported in PubChem BioAssay (NCATS).
Records with an inconclusive call do not appear. Activity calls are given as the source filed them. Calls come from the whole dose curve; as a rule, active = well fitted inhibition curve with a large enough effect; inconclusive = small, poorly fitted or top-dose-only effect, or effect the other way; inactive = flat fitted curve, though single readings scatter.

assay: qHTS for Inhibitors of Plasmodium falciparum (GB4) proliferation (AID 504315); note: nearly all actives have a fitted effect of over 50% in size;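 for activity change, negative = inhibition: 0% = DMSO vehicle and -100% = 0.29 µM artemisinin control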; settings: P. falciparum GB4 in erythrocytes, SYBR Green DNA, 72 h; series mostly up to 6.7 µM; activity change, negative = inhibition: at the top concentration
From the text: Plasmodium falciparum is a virulent malarial parasite that kills 1-2 million people worldwide each year. Malaria not only inflicts tremendous suffering and morbidity on the human population, but has dramatically influenced the course of civilization with profound sociological and economic implications (Shah, S. 2010). Transmitted by mosquitoes, the sporozoite form of the parasite enters the blood stream to infect hepatocytes, where they become merozoites that infect red blood cells (erythrocytes). Within erythrocytes, merozoites begin a […] cycle of growth and division, after which the parasite is released to infect new red blood cells. Gametocytes, which form within erythrocytes as well, circulate in the bloodstream and are ingested by the mosquito, thereby completing the life cycle (see CDC website). To profile malarial lines for differential chemical responses and to identify inhibitors of malarial growth, an assay that measures P. falciparum growth and replication within erythrocytes was employed. This assay uses a DNA binding fluorescent dye (SYBR Green) to detect parasite DNA following cell lysis. Because mature erythrocytes lack DNA, only Plasmodium-derived DNA is detected. The P. falciparum line cp250, derived from a malarial isolate from Cambodia, (Mu, J., et al. 2010) was added to the panel of lines, Dd2, HB3, 7G8 and GB4 in this study. Laboratory of Assay Development and Screening Technology [ADST] and NIH Chemical Genomics Center [NCGC] Boston University, Chemistry Department, Center for Chemical Methodology and Library Development [CMLD-BU] NIH National Institute of Allergy and Infectious Diseases [NIAID]
ADST Assay Protocol Summary: The 1536-well SYBR Green viability assay was based on the method of Bennett et al (2004) and described previously in 1536-well format (Yuan J., et al. 2009). For screening 3 ul culture medium was dispensed into 1536 well black clear bottom plates (Aurora Biotechnologies) using a Multidrop Combi (Thermo Fisher Scientific Inc.), 23 nL compounds in DMSO were added by a pin transfer (Cleveland, P.H. and Koutz, P.J, 2005) using a pin tool-based delivery system (Kalypsys), and 5 ul of erythrocytes infected with P. falciparum one of five lines (cp250, Dd2, HB3, 7G8 or GB4, 0.3% parasitemia, 2.5% hematocrit final concentration) were added. The plates were incubated at 37C in a humidified incubator in 5% CO2 for 72 h, and 2 ul lysis buffer (20 mM Tris HCl, 10 mM EDTA, 0.16% saponin, 1.6% triton X, 10X SYBR Green I (supplied as 10,000X final concentration by Invitrogen) was added to each well. The plates were mixed for 25 sec with gentle shaking and incubated overnight at room temperature in the dark. The following morning, fluorescence intensity at 485(14) nm excitation and 535(25) nm emission wavelengths was measured on an EnVision (Perkin Elmer) plate reader. Plate reads were normalized relative to the control inhibitor (0.29 uM artemisinin) and vehicle (DMSO) wells present on each plate and then corrected by an algorithm using vehicle-only control plates at the beginning and end of the compound plate stack. References Shah, S. (2010). The Fever: how malaria has ruled humankind for 500,000 years. New York, Sarah Crichton Books. CDC web site, http://www.cdc.gov/malaria/about/biology/index.html Mu, J., Myers, R.A., Jiang, H., Liu, S., Ricklefs, S., Waisberg, M., Chotivanich, K., Wilairatana, P., Krudsood, S., White, N.J., et Plasmodium falciparum genome-wide scans for positive selection, recombination hot spots and resistance to antimalarial drugs Nature Genetics 2010, 42, pp 268-271 Bennett TN, Paguio, M., Gligorijevic, B., Seudieu, C., Kosar, A. D., Davidson, E., and Roepe, P. D. Novel, rapid, and inexpensive cell-based quantification of antimalarial drug efficacy Antimicrobial Agents Chemother. 2004, 48(5): pp 1807-10 Yuan J, Johnson RL, Huang RL, Wichterman J, Jiang HY, Hayton K, Fidock DA, Wellems TE, Inglese J, Austin CP, Su XZ. […]
Potency is the fitted concentration of half-maximal effect.

Potency, active:
C=CCCC1(C(=O)c2ccccc2)C(=O)C(CC=C(C)C)=C(OC)C(CC=C(C)C)(CCC=C(C)C)C1=O (stereo not given) 1690 nM
COc1ccc([C@]23Cc4ccccc4[C@H](O2)c2c(cc(C)n(Cc4ccccc4)c2=O)O3)cc1 2130 nM

Potency, inactive:
COc1ccc(-c2nc3c(c4c2C[C@H](c2ccccc2)OC4)CN(C(=O)c2cccnc2)CC3)c(C)c1
C=CC1=C2C=C(C3CC3)N(C3CCCC3)C=C2C(=O)C(C)(OC(=O)c2ccco2)C1=O (stereo not given)
COC(=O)CCC(=O)OC1(C)C(=O)C=C2C=C(C3CC3)N(Cc3ccc4c(c3)OCO4)C=C2C1=O (stereo not given)
COCCN1C(=O)N[C@@H](c2cccc(C(F)(F)F)c2)[C@H](C(C)=O)[C@H]1C
CCCCc1nc2c(c3c1C[C@H](C)OC3)CN(C(=O)C1CCCCC1)CC2

Activity change, negative = inhibition, inactive:
CCCC[C@]12Cc3cc(OC)c(OC)cc3[C@H](O1)C1=C(CC3(CCCCC3)OC1=O)O2 -6.39%
COC(=O)NC(c1ccc2c(c1)OCO2)C(C(=O)OC)C(=O)OC (stereo not given) 0.787%
COc1ccc(-c2ccc3c(n2)CCCN3CC(O)CN2CCCc3nc(C)c(C)cc32)cc1 (stereo not given) -2.84%
O=C(NN=C1C[C@@H](O)[C@H](O)[C@H]2[C@@H]3C(=O)N(C4CCCCC4)C(=O)[C@@H]3CC[C@@H]12)OCc1ccccc1 4.02%
C=CCOC(=O)N[C@H](c1ccco1)C(C(C)=O)C(C)=O 16.6%
CCCCC1=CC2=CC(=O)C(C)(OC(=O)CCc3ccccc3)C(=O)C2=CO1 (stereo not given) 7.16%
CC12C=C(C=CCCc3ccco3)C(C)(C1)[C@H](CCc1ccco1)CC2=O (stereo not given in full) -8.11%
Cc1ccc([S+](=O)([O-])N[C@@H]2COC(=O)CC=C[C@H](C)COC(=O)N[C@@H](C)C(=O)CC=C[C@H]2C)cc1 13.9%
C=CCN1C(=O)[C@@]2(CC(C)=CC[C@@H](C)O2)c2c(Br)cccc21 1.99%
O=C1CCCC=C1C(O)COCc1ccccc1 (stereo not given) 0.689%
COC(=O)CC=C[C@@H](C)[C@H](NC(=O)OCC(Cl)(Cl)Cl)c1cccc(OC)c1 2.06%
C[C@@H](ON=C1[C@H]2CCn3c(=O)n(-c4ccccc4)c(=O)n3[C@@H]2[C@H](O)[C@@H]2O[C@H]12)c1cn([C@@H]2COC[C@@H]2O)nn1 12.1%
COc1ccc(-c2nc3c(c4c2C[C@H](c2ccccc2)OC4)CN(C(=O)c2ccco2)CC3)c(C)c1 -13.2%
CC(=O)OC[C@H]1O[C@H](CC=NO[C@@H](C)CN2CCCc3nc(C)c(C)cc32)C=C[C@@H]1OC(C)=O -8.82%
COc1cccc([C@@H]2[C@@H](C)CC[C@@H]3C(=O)NC[C@H](O)CN32)c1 12.5%
COC(=O)N[C@H](CC(C)=O)c1ccc(F)cc1 7.71%
COC(=O)N[C@H](C(C(=O)OC)=C(C)NCc1ccccc1)c1ccco1 14.3%
COc1cccc([C@H]2Oc3ccc(OC)cc3C(=NO[C@H](C)c3cn([C@H](CO)Cc4ccccc4)nn3)[C@H]2O)c1 -1.44%
N#CCCN(CC#Cc1ccccc1)OCc1ccccc1 5.39%
COc1ccc(-c2nc(-c3ccccc3)oc2NC(C)c2ccccc2)cc1 (stereo not given) 6.81%
CC(C)CON=C1C[C@@H](O)[C@@H](O)[C@@H]2[C@H]3C(=O)N(C[C@@H]4CCCO4)C(=O)[C@@H]3CC[C@H]12 7.58%
C=CCOC(=O)N[C@@H](CCc1ccccc1)C(C(C)=O)C(C)=O 4.36%
C=CCOC(=O)NC(c1ccc(F)c(F)c1)C(C(C)=O)C(=O)OC (stereo not given) -0.653%
CC[C@H](C)[C@@H](NC(=O)O[C@@H]1C(=O)c2cc(OC)ccc2O[C@H]1c1ccc(OC)c(Br)c1)C(=O)OC 9.29%
CC(C)=CCn1cnc2c1C(NOCc1ccccc1)=NCN2 6.55%
CCN1C(=O)N(C)C(c2ccccc2)C(C(=O)OC)=C1C (stereo not given) 7.45%
COC(=O)CC=C[C@@H](C)[C@@H](C=NO[C@H](C)CN1CCCc2nc(C)c(C)cc21)N[S+](=O)([O-])c1ccc(C)cc1 -11.9%
COc1cc2c(cc1OC)C1OC(c3ccsc3)(C2)Oc2cc(C)oc(=O)c21 (stereo not given) 0.249%
COc1ccc(COC(=O)NN=C2C[C@@H](O)[C@@H](O)[C@@H]3[C@H]4C(=O)N(C5CCCCC5)C(=O)[C@@H]4CC[C@H]23)cc1 6.02%
C=CCNC(=O)N1CCc2nc(-c3ccc(OC)cc3C)c3c(c2C1)CO[C@@H](c1ccccc1)C3 -2.89%
COC(=O)[C@@H]1CC[C@H](C)[C@@H](c2ccc(C)cc2)N1C(=O)c1ccc(C=NO[C@H](C)c2cn([C@@H]3COC[C@@H]3O)nn2)cc1 0.647%
CCN1C(=O)[C@@H]2[C@H]3[C@H](O)[C@H](O)CC(=NOC[C@@H](O)[C@H]4O[C@@H]5OC(C)(C)O[C@H]5[C@@H]4O)[C@@H]3CC[C@H]2C1=O 19%
COc1ccc(COC(=O)NN=C2C[C@@H](O)[C@@H](O)[C@@H]3[C@H]4C(=O)N(Cc5ccc6c(c5)OCO6)C(=O)[C@@H]4CC[C@H]23)cc1 -1.69%
